The entries come from a sample that favours hits as a whole.
Tgondii IFNg: T. gondii growth inhibition with IFN-gamma, primary screen, cell-based; Toxoplasma gondii growth in IFN-gamma-treated host cells; active compounds read low; activity change, negative = inhibition, % (test concentration not listed); 3.8% of 69,000 active; in the data active means activity change below about -70%, passing the limit was not always enough;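 further: host cells are HeLa cells infected with Toxoplasma gondii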
Hits are given with their value; i = inactive.

SMILES | Tgondii IFNg
Cc1ccc(C2c3[nH]c4ccccc4c3CCN2C(=O)c2ccccc2Br)cc1 (centres undefined) | i
O=C1C(Cc2ccccc2)N=C2c3ccccc3N=C(SCc3cc(=O)n4cc(Br)ccc4n3)N12 (centres undefined) | i
Clc1ccc(-c2nc(N3CCN(c4ccccn4)CC3)c3ccccc3n2)cc1 | i
CN(C(=O)C(C)(C)Oc1cc(C(F)(F)F)n(C)n1)c1ccccc1 | i
CC(C)C(NC(=O)COc1ccc2nsnc2c1)c1cccs1 (centres undefined) | i
Cc1ccc(C2c3[nH]c4ccccc4c3CCN2C(=O)c2ccc(N(C)C)cc2)cc1 (centres undefined) | -119
COc1cccc(-c2ccc3c(c2)O[C@@H](CN(C)Cc2cccnc2)[C@H](C)CN([C@H](C)CO)S3(=O)=O)c1 | i
O=C(c1cccc(F)c1)N1CCc2c([nH]c3ccccc23)C1c1cccnc1 (centres undefined) | -96
O=C(NCC1CC1)C1CCC2(CCN(C(=O)Nc3ccccc3)CC2)O1 (centres undefined) | i
Cc1ccc(-c2nc(C)c(CCNC(=O)C(=O)Nc3ccc(Cl)cc3)s2)cc1 | i
CCc1cc2ccc(C)cc2nc1SCC(=O)NCCc1ccccc1 | i
CCOC(=O)c1cccnc1-c1ccc(-c2ccn[nH]2)cc1 | i
CC(NC(=O)Cc1cc(F)cc(F)c1)C(=O)NC(C(=O)OC(C)(C)C)c1ccccc1 (centres undefined) | i
Cc1c(C(=O)N2CCCCC2)oc2ccc3c(c12)C(O)CC1(CCCCC1)O3 (centres undefined) | -112
COc1ccc(Cl)cc1C(=O)Nc1ccc2c(c1)CCC(=O)N2C | i
COc1cccc(CNC(=O)N2CCC3(CC2)CC(=O)c2ccccc2O3)c1 | i
C[C@@H]1CN([C@H](C)CO)C(=O)CCCn2nncc2CO[C@@H]1CN(C)Cc1cccc2c1OCCCO2 | i
CCn1c(=O)c(C(=O)Nc2cccc(F)c2)c(O)c2ccccc21 | i
COc1ccc(-c2nc(CSc3nc4c(=O)[nH]cnc4n3C)c(C)o2)cc1OC | i
Cc1nc(CNC(=O)c2cc(=O)c3ccccc3o2)nc2c1CCCC2 | i
CCc1nc2cc(NC(=O)COc3ccc4nsnc4c3)ccc2n1C | i
COCCNC(=O)c1nc(-c2cccc(F)c2)n2c1CCCCC2 | i
Cc1ccsc1[C@@H]1CCN(Cc2cccn2-c2cccnc2)C[C@H]1O | i
COc1ccc(OC)c(NC(=O)N2CCC3(CC2)Nc2cccnc2NC3=NC2CCCCC2)c1 | i
O=C(NCc1ccccc1Cl)c1nc(Nc2ccc(F)cc2)c2ccccc2n1 | i
SMILES | Tgondii IFNg
Cn1c(C(=O)NCc2ccco2)cc2c1c1ccccc1n2CC1CC1 | i
COc1ccccc1CNC(=O)c1c(O)c2cccnc2n(-c2cccc(F)c2)c1=O | i
CC(c1ccccc1-n1cccn1)n1ccnc1-c1ccco1 (centres undefined) | i
CC(C)(C)c1ccc(-c2nn[nH]n2)cc1 | i
CN1CCC(n2cc(-c3ccnc(N)c3)c(-c3cccc(F)c3)n2)CC1 | -97.1
CCN(CC)Cc1cccc(C(=O)Nc2ccccc2CO)c1 | i
CC1CCN(c2ncnc3c2cnn3CC(=O)Nc2ccccc2C(F)(F)F)CC1 | -81.1
Cc1nc(-c2ccc(F)cc2)sc1CCNC(=O)c1ccccc1Br | i
Cc1ccc(CN2C[C@H](OCCN(C)C)[C@@H]3COC[C@@H]32)o1 | i
COc1cccc(C(=O)N2CCC(C(=O)O)C2)c1 (centres undefined) | i
COCCN1CCN(C(=O)c2cccc(C)n2)Cc2cccnc21 | i
Cc1ccc(F)cc1NC(=O)c1nnn(Cc2nc(-c3ccc(OC(C)C)cc3)oc2C)c1C | i
CCCCC(=O)Nc1ccc(-c2nc(-c3ccccc3)co2)cc1 | i
c1csc(CN2CCCn3cnc(COCC4CC4)c3C2)c1 | i
CC(C)CCNS(=O)(=O)c1cc2c3c(c1)CCC(=O)N3CCC2 | i
Cc1oc(C2CCN(S(=O)(=O)c3ccc(F)cc3)CC2)nc1C(=O)N1CCCC1 | i
COc1cc(-c2nc(Nc3ccc(C)cc3)c3ccccc3n2)cc(OC)c1OC | -93
CCn1c2ccccc2n2c(=O)n(Cn3nnc4ccccc43)nc12 | i
COc1ccc(F)c(F)c1C(=O)c1cnc(NC2CCN(S(C)(=O)=O)CC2)nc1N | -76.5
O=C(O/N=C1/CCCc2occc21)c1ccccc1 | i
COc1cc(OC)c(NC(=O)c2nc(Nc3ccc(C)cc3)c3ccccc3n2)cc1Cl | i
O=C(O)C1CN(c2ncccn2)CCN1C(=O)CCc1cccnc1 (centres undefined) | i
Cc1ccc(-c2nc(CCNC(=O)C(=O)Nc3cccc(C)c3C)cs2)cc1 | i
CN(C)c1cccc(C(=O)N2CCc3c([nH]c4ccccc34)C2c2ccccc2)c1 (centres undefined) | -111
O=C(OCCCN=C1NS(=O)(=O)c2ccccc21)c1ccncc1 | i
SMILES | Tgondii IFNg
CC(C)n1cnc2c(N3CCOCC3)nc(C3CCN(C(=O)c4cccnc4)CC3)cc21 | i
COc1ccc(-c2nnc(-c3nc(Nc4ccc(F)c(F)c4)c4ccccc4n3)o2)cc1 | i
Nc1nc(Cl)nc2c1ncn2C1OC(CO)C(O)C1F (centres undefined) | -78
C[C@@H]1CN([C@H](C)CO)C(=O)CCCn2nncc2CO[C@H]1CN(C)Cc1cccc2c1OCCCO2 | -88.0
Cn1ncc2c1C(COCC1CC1)CN(Cc1cccnc1)C2 (centres undefined) | i
Cc1ccc2c(c1C)-n1cccc1C1(CCN(S(=O)(=O)c3cccc(Cl)c3)CC1)N2 | i
COc1cccc(C#Cc2ccc3c(c2)O[C@H](CN(C)C(=O)CN2CCOCC2)[C@@H](C)CN([C@@H](C)CO)S3(=O)=O)c1 | i
COc1cc2c(cc1-c1nccn1CC1CCCOC1)OCO2 (centres undefined) | i
COCCn1c2c(ccc1=O)CC(NCc1nccs1)CC2 (centres undefined) | i
CSc1ccc(C2c3[nH]c4ccccc4c3CCN2C(=O)c2cccc(F)c2)cc1 (centres undefined) | i
CCN1C(=O)CCc2cc(NC(=O)/C=C/c3ccccc3)ccc21 | -83
Cc1oc(-c2ccc(NC(=O)c3ccccc3C(F)(F)F)cc2)nc1Cn1cccn1 | i
COCCN1CCO[C@@H]2CN(C(=O)CC3Cc4ccccc4C3)C[C@@H]2C1 | i
CCOC(=O)C1CCN(C(=O)c2oc3ccc4c(c3c2C)C(O)CC2(CCCCC2)O4)CC1 (centres undefined) | -81
Cc1ccc(F)cc1C(=O)N1CC[C@@H](c2ccc3c(c2)OCO3)[C@H](O)C1 | i
O=C(O)c1cccnc1NCC1CCCO1 (centres undefined) | i
COC(=O)c1ccccc1NC(=O)COc1nc(C)nc2ccccc12 | i
CCC(CC)C(=O)N1CCCn2cnc(CN3CCCC3=O)c2C1 | i
Cc1cc(-n2cnnc2)ncc1-c1ccc(C(C)N2CCCC2)cc1 (centres undefined) | i
CCOCCCNC(=O)C1=C(C)C(=O)OC12CCN(Cc1ccccc1)CC2 | i
Cc1cc(S(=O)(=O)Nc2ccc3c(c2)CCC(=O)N3CC(C)C)ccc1F | -96.7
CNC(=O)C(C)N(C)Cc1nc2ccccc2n1CC(C)C (centres undefined) | i
Cc1cc2c(SCC(=O)N3CCc4c(nc[nH]c4=O)C3)ncnc2s1 | i
Cc1cccc(COCC2CN(C(=O)N(C)C)Cc3ncn(C)c32)n1 (centres undefined) | i
Cc1ccc(-c2nc3c(s2)CN(C(=O)Nc2cc(C)ccc2C)CC3)cc1 | i
Cc1nnc(Sc2c(N)n(C)c(=O)[nH]c2=O)s1 | i
Cc1ccc(NC(=O)CN2C(=O)CCc3cc(Br)ccc32)cc1F | i
O=C(NCc1ccc(F)cc1F)c1cc(-c2cnc(N3CCCC3)nc2)cn1CC1CC1 | -103.2

Screening results (PubChem BioAssay)
